Screens: PubChem, The Scripps Research Institute Molecular Screening Center
Only some compounds are listed: those with a hit (about 3.5% of all), similar ones and a draw of the others.
FBW7 act: activators of human E3 ligase FBW7 | AID 1259310 | AlphaScreen FBW7–phospho-cyclin E peptide binding, activator screen | Q969H0 | normalized activity (activation), % at 26.1 µM | actives 0.13% (n = 650,000); in the data active means normalized activity above about 1.9%;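 further: purified mutant Fbw7 with reduced substrate affinity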
Target sequence (Q969H0 whole entry, looked up): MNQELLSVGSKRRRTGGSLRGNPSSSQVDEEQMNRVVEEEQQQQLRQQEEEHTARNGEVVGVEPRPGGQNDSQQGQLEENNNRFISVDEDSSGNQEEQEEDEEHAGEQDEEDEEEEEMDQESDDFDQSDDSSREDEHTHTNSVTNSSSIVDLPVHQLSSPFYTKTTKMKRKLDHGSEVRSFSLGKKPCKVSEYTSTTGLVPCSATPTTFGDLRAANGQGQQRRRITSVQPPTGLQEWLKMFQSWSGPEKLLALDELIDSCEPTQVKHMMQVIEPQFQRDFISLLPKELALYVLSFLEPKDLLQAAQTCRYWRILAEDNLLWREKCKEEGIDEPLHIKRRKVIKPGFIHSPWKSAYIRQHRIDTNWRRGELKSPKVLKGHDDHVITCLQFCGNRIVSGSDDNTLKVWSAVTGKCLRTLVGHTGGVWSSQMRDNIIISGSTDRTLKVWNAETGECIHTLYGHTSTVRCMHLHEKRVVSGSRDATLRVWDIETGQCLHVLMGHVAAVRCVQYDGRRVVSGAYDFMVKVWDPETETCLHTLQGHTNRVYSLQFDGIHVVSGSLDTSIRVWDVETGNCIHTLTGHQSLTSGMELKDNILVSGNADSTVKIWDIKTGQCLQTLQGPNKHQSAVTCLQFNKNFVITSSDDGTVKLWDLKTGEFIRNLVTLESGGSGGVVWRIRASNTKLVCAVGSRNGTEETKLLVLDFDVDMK
TEAD-YAP inh: TEAD-YAP interaction inhibition; actives 1.4% (n = 640,000); inhibition, % at 9.12 µM; HEK-TIYL cells, TEAD-Gal4/YAP UAS-luciferase luminescence; in the data active means inhibition above about 32%;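 further: 0% = median of test compound wells and 100% = reference inhibitor wells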
MITF inh: blocks human microphthalmia-associated transcription factor. AlphaScreen MITF homodimerization, bead proximity signal. O75030. actives 0.91% (n = 650,000). inhibition, % at 2.6 µM; in the data active means inhibition above about 50%;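 further: 0% = vehicle wells with protein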
GPR151 ag: human GPR151 activation; actives 1% (n = 650,000); AID 1508602; activation, % at 11.2 µM; PathHunter beta-arrestin GPR151 cells, luminescence; Q8TDV0; in the data active means activation above about 4.9%;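 further: 0% = median of compound wells and 100% = cells with positive control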
MITF inh conf: human MITF inhibition, confirmation; inhibition, % at 2.6 µM; actives 16% (n = 4,700); AlphaScreen MITF homodimerization, biotin/His-MITF beads; shares compounds with MITF inh; AID 1259372;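 active means inhibition above a cutoff derived from the DMSO control wells, cut at about 28% in these data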;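 further: 0% = MITF dimer wells with DMSO only; inhibitors lower the bead chemiluminescence by keeping MITF from dimerizing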
AS interf DR: counter-screen: compounds optically interfering with AlphaScreen. shares compounds with MITF inh. AlphaScreen optical interference counterscreen, cell-free. IC50, µM. actives 6% (n = 480). AID 1259373; call rule not given here
AlphaScreen intf2: optically interferes with AlphaScreen signal; shares compounds with MITF inh; LysRS AlphaScreen counterscreen, signal interference, triplicate; inhibition, % at 2.6 µM; actives 7.6% (n = 4,700);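 active means inhibition above a cutoff derived from the DMSO control wells, cut at about 30% in these data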
* = called active by the depositor; . = not tested or not shown; ! = not active in a repeat.

SMILES	FBW7 act	TEAD-YAP inh	MITF inh	GPR151 ag	MITF inh conf	AlphaScreen intf2	others
Cc1csc2ncc(C(=O)NCCCO)c(=O)n12	-0.2	10.9	-5.8	-1.4	.	.
CCN(CC)CCOC(=O)c1c(C)nc2n(C)c3ccccc3n12	0.9	14.8	8.4	0.4	.	.
O=S(=O)(NC(c1ccc(O)cc1)C(Cl)(Cl)Cl)c1ccccc1 (centres undefined)	0.1	4.6	0.0	1.1	.	.
O=C(/C=C/c1ccco1)C1=C(O)C(=O)N(CCCN2CCOCC2)C1c1ccco1 (centres undefined)	-0.2	3.9	79.5*	0.6	59.5*	-6.9	AS interf DR=>6.48
c1cc2cc(-c3cnc4ccc(NC5CCOCC5)nn34)ccc2[nH]1	-0.1	-17.8	-7.4	1.3	.	.
OCc1cccc(-c2cnc3ccc(NCc4cccs4)nn23)c1	-0.1	-1.4	12.4	-0.9	.	.
CN(Cc1ccccc1)C1CCN(Cc2ccncc2)CC1	0.2	4.2	80.7*	-1.5	3.3	6.5
CC(=O)Nc1ccc(Nc2nc(-c3c(C)nc4ncccn34)cs2)cc1	0.0	-11.8	3.5	-0.2	.	.
CCOc1cccc(CN2CCN(CC(C)(C)C)C(CCO)C2)c1O (centres undefined)	0.2	-2.3	6.6	-0.5	.	.
Clc1ccccc1CN1CCN(Cc2ccco2)CC1	-0.1	-20.1	69.3*	0.9	15.8	15.6
CC(=O)c1ccc(NC(=O)CN2CCN(c3cccc(C)c3)CC2)cc1	0.0	15.4	38.3	0.2	.	.
CC(C)CNC(=O)c1ccc(N2CC3CC(C2)c2cccc(=O)n2C3)c(NC(=O)c2ccc(F)cc2)c1 (centres undefined)	-0.1	-1.1	-5.0	3.0	.	.
NC(C(=O)O)c1ccc(Cl)cc1Cl (centres undefined)	0.5	-4.4	-9.4	-1.5	.	.
O=C(N/N=C/c1ccccc1O)c1cccc(Br)c1	0.0	-13.0	9.2	-0.3	.	.
CCOC(=O)/C=C1\NC(c2ccccc2)=C(c2ccccc2)C1=O	0.1	-7.2	56.0*	-0.8	8.4	16.7
O=C(CNCc1ccc(Cl)cc1)Nc1ccccc1N1CCOCC1	-0.1	-1.5	61.0*	-0.3	4.6	11.5
COc1cccc(CN2CCN(C3CC4CCC3C4)CC2)c1OC (centres undefined)	-0.2	-3.9	71.0*	-0.9	-1.4	16.2
O=C(CCCc1ccccc1)Nc1ccccc1	0.3	-60.0	11.8	0.2	.	.
Cc1ccc(C(=O)Cc2nc3ncccc3[nH]c2=O)cc1	0.0	-33.6	11.2	-0.3	.	.
O=C(Cc1cccs1)NCCCN1CCOCC1	0.0	-4.0	101.9*	-0.2	16.2	14.1
COCCNC(=O)c1ccc2nc(N3CCOCC3)sc2c1	0.2	2.0	24.1	-0.1	.	.
COc1cccc(-c2cnc(NCc3ccc(F)cc3F)n2C)c1	0.3	-5.0	51.0*	2.1	-15.5	-4.4
CCOC(=O)N1CCN(C(=O)C2CCN(Cc3cccc4ccccc34)CC2)CC1	0.1	-4.2	50.8*	-0.5	11.2	17.9
CC(C)Cn1c(=O)[nH]c2ncc(-c3cccc4ncccc34)nc21	-0.3	8.8	8.3	1.0	.	.
COc1ccc(-c2csc(=NCc3cccnc3)n2C(C)(C)C)cc1	-0.2	-9.2	14.2	2.7	.	.
SMILES	FBW7 act	TEAD-YAP inh	MITF inh	GPR151 ag	MITF inh conf	AlphaScreen intf2	others
C/C=C/c1ccc(OCCOCCN2CCCC(C)C2)c(OC)c1 (centres undefined)	-0.3	4.9	52.9*	-0.7	3.6	-1.2
O=C(O)c1ccc2c(c1)C(=O)N(c1ccc(Cl)c(Cl)c1)C2=O	0.1	-3.4	8.7	-0.2	.	.
Cn1c(CN2CCN(C(=O)c3cc4ccccc4oc3=O)CC2)nc2ccccc21	0.7	-8.9	-0.4	1.0	.	.
CCCOC(=O)CN1C(=O)c2ccc(C(=O)OCCC)cc2C1=O	0.1	-4.6	8.4	0.4	.	.
CSc1ccccc1NC(=O)CC1Sc2ccc(C(F)(F)F)cc2NC1=O (centres undefined)	-0.2	-3.7	55.6*	-0.6	-3.6	-6.5
O=C(CCCn1c(SCC(=O)NC2CCCC2)nc2ccccc2c1=O)NCCCN1CCOCC1	0.5	-5.4	56.8*	-0.4	-15.6	-7.5
O=C1CN(S(=O)(=O)c2ccc(Br)cc2)c2ccccc2N1	-0.1	-1.5	-6.9	0.4	.	.
Cc1cc(OCC(=O)NNC(=O)/C=C\c2ccc(Cl)cc2)cc(C)c1Cl	-0.1	10.6	14.1	-0.3	.	.
COc1cc(OC)cc(C(=O)Nc2ccc(S(=O)(=O)Nc3cc(OC)nc(OC)n3)cc2)c1	0.0	1.6	7.3	0.1	.	.
O=[N+]([O-])c1ccc(N2CCN(Cc3ccncc3)CC2)cc1	0.1	8.2	60.8*	0.6	-0.3	-0.7
CN(C)CCNc1ncnc2sccc12	-0.2	-3.1	86.0*	0.4	0.4	6.9
O=C(CN1CCCCC1)NC(c1ccccc1)c1ccccc1	-0.2	-5.8	53.4*	-0.9	13.4	7.0
Fc1ccc(Nc2ccn3ncc(-c4cccs4)c3n2)cc1Cl	0.2	4.7	16.2	2.9	.	.
CCC1CN(CC(=O)NC2C3CC4CC(C3)CC2C4)Cc2cc(OC)ccc2O1 (centres undefined)	0.1	-4.5	59.8*	1.4	-1.1	6.3
OC1CCN(Cc2ccc3ccccc3c2)CC1	0.0	4.2	-1.1	0.9	.	.
O=C1C2C(c3ccc(F)cc3)OC3(C(=O)c4ccccc4C3=O)C2C(=O)N1c1ccccc1C(F)(F)F (centres undefined)	-0.1	5.0	-1.6	-1.0	.	.
O=C(CN1CCN(C(=O)c2cnccn2)CC1)c1cccs1	0.0	-2.0	52.8*	-0.5	3.7	15.7
O=[N+]([O-])c1nn(-c2cccc(Cl)c2)n(O)c1=NC1CCCCC1	-0.6	5.2	55.5*	-1.2	14.8	13.7
CCC(C)NC(=O)CCc1cn(C)c2ccccc12 (centres undefined)	-0.1	-0.7	-13.1	-0.6	.	.
c1cc2c(cc1CNCC1CCCCC1)OCO2	0.0	-8.1	58.2*	-0.9	9.1	10.9
COc1cccc(CN2CCCC(C(=O)NN)C2)c1OC (centres undefined)	-0.2	27.4	55.0*	-0.3	-7.1	-2.3
